S1P4 antagonist: antagonists of human S1P4 receptor | S1P4-expressing cells, antagonist mode, reporter read-out | O95977 | inhibition, % at 4.98 µM | 220,000 compounds, 0.26% hits | AID 1510; in the data active means inhibition above about 29%;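 further: 0% = wells stimulated with agonist and 100% = vehicle wells without agonist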
S1P4 agonist: human S1P4 receptor agonism; O95977; S1P4-expressing cell line, agonist reporter assay; activation, % at 4.98 µM; 220,000 compounds, 0.35% hits; in the data active means activation above about 11%;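 further: 0% = DMSO vehicle and 100% = reference agonist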
Redox H2O2 prof: compounds producing H2O2 with reducing agent – biochemical, NIH compound library profiling, artefact control for MLSCN library redox annotation, primary screen. DTT-dependent redox cycling H2O2, phenol red/HRP absorbance; 100% = 100 µM peroxide control, 0% = buffer. activation, % at 10 µM. 200,000 compounds, 0.03% hits;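 active means activation of at least 50% relative to the plate's high and low controls in the primary single-dose screen; inactive means activation below 50%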;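 further: compound incubated with DTT at 0.8 mM final as the reducing agent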
S1P3 antagonist: blocks the human S1P3 receptor; CHO S1P3 NFAT-BLA reporter, FRET fluorescence, antagonist mode; inhibition, % at 4.98 µM; AID 485; 170,000 compounds, 0.27% hits;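 active means inhibition above the plate cutoff, the mean inhibition of test wells on that plate plus 3 SD, cut at about 28% in these data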;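 further: cells challenged with S1P at its EC80 of 0.8 µM; blue over green emission ratio from cleaved BLA substrate after 4 h stimulation; 0% = S1P-stimulated wells and 100% = unstimulated DMSO-only wells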
p97 inhibitor: inhibitors of human p97 ATPase; P55072; recombinant p97 ATPase, Kinase-Glo ATP luminescence, 3 h; inhibition, % at 8 µM; 220,000 compounds, 0.42% hits; AID 1481; in the data active means inhibition above about 15%;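 further: 0% = DMSO vehicle and 100% = wells lacking enzyme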
Target sequence (P55072 whole entry, looked up): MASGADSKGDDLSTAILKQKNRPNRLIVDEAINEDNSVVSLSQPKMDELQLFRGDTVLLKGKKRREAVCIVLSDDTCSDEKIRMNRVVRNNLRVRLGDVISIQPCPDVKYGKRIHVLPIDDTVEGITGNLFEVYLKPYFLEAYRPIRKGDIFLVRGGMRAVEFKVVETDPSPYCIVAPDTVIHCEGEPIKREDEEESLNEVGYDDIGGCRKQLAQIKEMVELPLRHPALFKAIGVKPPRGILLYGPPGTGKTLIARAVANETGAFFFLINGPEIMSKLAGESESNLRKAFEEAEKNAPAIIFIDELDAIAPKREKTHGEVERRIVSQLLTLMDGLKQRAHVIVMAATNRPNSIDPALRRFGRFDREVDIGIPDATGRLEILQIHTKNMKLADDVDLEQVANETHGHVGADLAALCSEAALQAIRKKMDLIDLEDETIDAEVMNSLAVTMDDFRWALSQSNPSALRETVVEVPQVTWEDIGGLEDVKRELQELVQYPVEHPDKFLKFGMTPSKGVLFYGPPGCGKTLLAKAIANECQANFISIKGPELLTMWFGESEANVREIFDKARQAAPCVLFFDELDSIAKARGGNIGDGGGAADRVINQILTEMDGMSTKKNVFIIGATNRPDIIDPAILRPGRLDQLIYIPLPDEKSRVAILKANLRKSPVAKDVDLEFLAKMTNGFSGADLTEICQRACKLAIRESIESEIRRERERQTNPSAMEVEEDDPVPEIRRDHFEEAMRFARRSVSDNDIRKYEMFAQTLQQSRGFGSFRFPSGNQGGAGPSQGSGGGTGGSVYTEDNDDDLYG
SUMO HTRF inh: inhibitors of human SUMOylation (UBC9) | P63279 | HTRF SUMOylation assay, SAE1/SAE2 + UBC9, in vitro | inhibition, % at 35 µM | 290,000 compounds, 0.36% hits | AID 2006; in the data active means inhibition above about 50%, passing the limit was not always enough; inconclusive means no clear call, values can overlap the other calls
An asterisk follows results filed as active; ? = inconclusive; . = no result given. Shown are actives, neighbours in structure and some others; about 1.1% of the full set was active somewhere.

SMILES	S1P4 antagonist	S1P4 agonist	Redox H2O2 prof	S1P3 antagonist	p97 inhibitor	SUMO HTRF inh
Cc1ccc(-n2c(O)c(C=Nc3ccccc3-c3n[nH]c(=S)[nH]c3=O)c3ccccc3c2=O)c(C)c1	-14.0	0.0	0.0	13.6	4.2	53.3*
O=[N+]([O-])c1cc(-c2ccn[nH]2)ccc1Cl	4.2	0.6	-2.0	-3.8	3.2	-11.3
Cc1cccc2c(N=Nc3ccc(S(=O)(=O)Nc4ccc(Cl)cc4)cc3[N+](=O)[O-])c(O)[nH]c12	-8.7	0.1	-0.1	10.6	2.6	68.5*
CCCOC(=O)c1ccc(Oc2cn[nH]c2-c2ccc(O)cc2O)cc1	-7.9	-0.1	.	-0.8	5.9	13.0
Cc1ccc(C(=O)Nc2ccccc2C(=O)NC(CC(=O)O)C(=O)O)cc1 (configuration not stated)	-0.7	0.4	-0.2	16.1	31.8*	9.3
CCOC(=O)C1CCN(C(=O)c2ccco2)CC1	-9.4	0.9	2.4	69.2*	-0.6	14.7
C/C(=N\NC(=O)c1cc(-c2ccco2)nc2ccccc12)c1cccnc1	-14.2	2.5	0.5	-11.5	1.9	60.1*
CCCN1C(=O)/C(=C/c2c(N3CCNC(=O)C3CC(=O)OC)nc3c(C)cccn3c2=O)SC1=S (configuration not stated)	-1.8	0.0	.	6.0	14.6*	35.0
C=CCn1c(N)c(C(=O)OC(C)(C)C)c2nc3ccccc3nc21	-9.4	-0.3	2.5	.	14.5	97.7*
COc1ccc(C(=O)/C=C2\Sc3ccccc3N2C)cc1	-9.1	4.4	0.7	-3.8	-5.7	7.9
O=C(Cc1ccccc1)NCCc1c[nH]c2ccccc12	.	.	.	.	.	-2.6
Oc1ccccc1CNc1cccc2cccnc12	-5.0	1.9	1.4	-13.0	-1.7	75.8*
FC(F)(F)c1nnc2c(Sc3ccccc3)nc3ccccc3n12	-15.3	-2.0	2.5	.	8.3	8.9
CCC(=O)NNc1nc2c(F)cc(F)cc2s1	8.8	-1.9	-9.5	16.2	15.7*	8.1
O=C(Nc1ccc(N2C(=O)C3C4C=CC(C4)C3C2=O)cc1)Nc1cccnc1 (configuration not stated)	-1.1	1.4	2.2	-14.4	3.9	56.1*
Cc1sc2nc3ccc(NCc4ccco4)nn3c(=O)c2c1C	-5.2	2.3	3.1	.	5.2	55.8*
CCc1nc2ccc(C(=O)NCCCN3CCN(c4ccccc4F)CC3)cc2nc1CC	.	.	.	.	.	4.2
OCCCNCc1ccc(N(c2ccccc2)c2ccccc2)cc1	.	.	.	.	.	7.5
CN1C(=O)c2cccc3c(S(=O)(=O)NCCc4ccccc4)ccc1c23	.	.	.	.	.	55.5*
Cc1nnc(NC(=O)c2ccc(Br)o2)s1	.	.	.	.	.	13.9
Cc1cc(C(=O)OCC(=O)Nc2cc(S(=O)(=O)N3CCOCC3)ccc2Cl)c(C)o1	-4.4	0.2	0.0	.	16.0*	1.6
Cc1cc(C)n(C(=O)c2ccc(NC(=O)C3CC3)cc2)n1	-8.5	-1.5	0.1	93.3*	2.5	-11.2
CC(=O)c1ccc(NC(=O)c2ccc3nc(-c4ccco4)c(-c4ccco4)nc3c2)cc1	-17.0	0.2	1.7	.	1.0	91.8*
CC(C)Cn1c(N)c(C(=O)NCC2CCCO2)c2nc3ccccc3nc21 (configuration not stated)	-7.5	3.1	-0.7	-27.9	8.4	101.4
Cc1cc(C)nc(SCC(=O)Nc2ncccn2)n1	1.5	0.5	-0.4	-4.0	0.8	-0.5
SMILES	S1P4 antagonist	S1P4 agonist	Redox H2O2 prof	S1P3 antagonist	p97 inhibitor	SUMO HTRF inh
CSc1ccc(-c2cc(=O)c3ccccc3o2)cc1	-5.8	-0.7	-0.9	1.9	-9.3	54.3*
Cc1nc2ccccc2c(=O)n1NC(=O)c1c(O)c2ccccc2n(C)c1=O	.	.	.	73.2*	.	-8.3
O=C1CC(=O)c2c1cccc2[N+](=O)[O-]	-4.1	0.5	.	2.5	17.4*	26.8
O=C(O)c1ccc2c(c1)C1C=CCC1C(c1cc3c(cc1Br)OCO3)N2 (configuration not stated)	0.1	1.0	-0.3	-22.7	-4.9	28.3
O=C(O)C1Nc2c(O)cc(Cl)c([N+](=O)[O-])c2C2C=CCC12 (configuration not stated)	9.7	1.2	0.3	-13.4	54.4*	98.7*
O=C(NCc1ccc(F)cc1)C1CCN(C(=O)NCc2ccccc2)CC1	6.6	-3.2	2.6	6.4	5.0	-7.0
O=C(CSc1nc2scc(-c3ccco3)c2c(=O)n1-c1ccccc1)N1CCOCC1	2.1	1.9	-0.6	-13.3	3.5	20.6
COC(=O)C1=C(C(=O)OC)[C@@H]2N(C)c3ccccc3[C@@]23C[C@@H](C(=O)OC)N(C(=O)c2cc(C)oc2C)C3=N1	.	.	.	.	.	1.5
Nc1nnc(-c2cc3c(ccc4ccccc43)oc2=O)s1	1.9	-2.6	-1.6	-4.9	2.9	65.5*
Cc1ccccc1NC(=O)CN1C(=O)COc2ccc(Cl)cc21	-1.5	0.9	-0.8	-8.9	15.0*	-15.7
Nc1c(C(=O)NCc2ccco2)c2nc3ccccc3nc2n1CCc1ccc(F)cc1	-12.4	3.6	0.7	.	2.9	100.3*
Cc1cc(C(=O)OCC(=O)Nc2ccc(S(=O)(=O)N3CCOCC3)cc2)c(C)o1	-11.2	0.2	0.0	-24.6	-0.1	15.9
Cc1cc(N/N=C/c2cccc(Cl)c2)nc(NCc2ccccc2)n1	-6.4	0.1	2.1	-2.0	1.4	-44.0
CCCn1c(C)cc(/C=C(\C#N)C(=O)OCC(=O)NC(=O)NCC)c1C	-17.5	0.4	-0.1	.	-7.4	12.2
CCCc1cc(=O)n2nc(N3CCC(C(=O)NCc4ccc(C)o4)CC3)sc2n1	.	.	.	.	.	-1.1
NS(=O)(=O)c1ccc(CCNC(=O)c2ccc(-c3ccccc3)cc2)cc1	.	.	.	.	.	23.5
CCCCCCCCCCn1ccc(=N)cc1	8.5	1.8	.	18.3	-2.3	12.1
Cc1ccc(C(=O)NCCN2C3=NC[C@H](Cc4ccc(O)cc4)N3C[C@H]2Cc2ccc(O)cc2)cc1Br	.	.	.	.	.	-7.3
CC(=O)c1ccc(NC(=O)CSc2nnc(-c3ccco3)c(-c3ccco3)n2)cc1	-3.5	3.1	0.6	5.0	10.2	89.6*
O=C(Nc1ccccc1-c1nc2ccccc2[nH]1)c1ccc(N2C(=O)CCC2=O)cc1	-7.3	0.7	-0.7	6.4	-0.1	13.9
O=C(O)COc1ccc(C(NC(=O)c2c(F)cccc2F)NC(=O)c2c(F)cccc2F)cc1	.	.	.	.	.	4.1
CC1=NN(c2ccc(Cl)c(C(=O)O)c2)C(=O)/C1=C\c1ccc(-c2ccc(C(=O)O)cc2)o1	3.2	0.7	-1.4	-6.8	5.9	81.7*

Screens from PubChem.
